# Measured values taken from the supplement of paper PMC4466140.
# Biological target: AgAbp1
# Assay: SPOT peptide array binding signal intensity (averaged, normalized) (arbitrary units (background-subtracted, floor 0; scale differs between SH3 domains)); higher = stronger binding of the SH3 domain to the peptide
# In short: (§1)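 Peptides were synthetic 15-mers on cellulose membranes, with every cysteine replaced by serine. They were incubated overnight at 4°C with GST-SH3 domains from four yeast species at 10 μg/ml in TBS-based blocking buffer. Binding signal, the replicate-averaged normalized and background-subtracted spot intensity, is in arbitrary units that differ between domains.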
row,Binder,SPOT peptide array binding signal intensity
1,QTMRQAPKRPDADVA,17

# Biological target: AgBbc1
# Assay: as above
# In short: as §1
row,Binder,SPOT peptide array binding signal intensity
1,QTMRQAPKRPDADVA,170

# Biological target: AgBem1-D1
# Assay: as above
# In short: as §1
row,Binder,SPOT peptide array binding signal intensity
1,QTMRQAPKRPDADVA,369

# Biological target: AgBzz1-D1
# Assay: as above
# In short: as §1
row,Binder,SPOT peptide array binding signal intensity
1,QTMRQAPKRPDADVA,11

# Biological target: AgBzz1-D2
# Assay: as above
# In short: as §1
row,Binder,SPOT peptide array binding signal intensity
1,QTMRQAPKRPDADVA,10

# Biological target: AgCyk3
# Assay: as above
# In short: as §1
row,Binder,SPOT peptide array binding signal intensity
1,QTMRQAPKRPDADVA,≤ 0

# Biological target: AgFus1
# Assay: as above
# In short: as §1
row,Binder,SPOT peptide array binding signal intensity
1,QTMRQAPKRPDADVA,728

# Biological target: AgHof1
# Assay: as above
# In short: as §1
row,Binder,SPOT peptide array binding signal intensity
1,QTMRQAPKRPDADVA,9

# Biological target: AgHse1
# Assay: as above
# In short: as §1
row,Binder,SPOT peptide array binding signal intensity
1,QTMRQAPKRPDADVA,132

# Biological target: AgLsb1
# Assay: as above
# In short: as §1
row,Binder,SPOT peptide array binding signal intensity
1,QTMRQAPKRPDADVA,48.8

# Biological target: AgLsb4
# Assay: as above
# In short: as §1
row,Binder,SPOT peptide array binding signal intensity
1,QTMRQAPKRPDADVA,36

# Biological target: AgMyo5
# Assay: as above
# In short: as §1
row,Binder,SPOT peptide array binding signal intensity
1,QTMRQAPKRPDADVA,18.8

# Biological target: AgNbp2
# Assay: as above
# In short: as §1
row,Binder,SPOT peptide array binding signal intensity
1,QTMRQAPKRPDADVA,2740

# Biological target: AgRvs167
# Assay: as above
# In short: as §1
row,Binder,SPOT peptide array binding signal intensity
1,QTMRQAPKRPDADVA,20.3

# Biological target: AgSho1
# Assay: as above
# In short: as §1
row,Binder,SPOT peptide array binding signal intensity
1,QTMRQAPKRPDADVA,684

# Biological target: AgSla1-D1-D2
# Assay: as above
# In short: as §1
row,Binder,SPOT peptide array binding signal intensity
1,QTMRQAPKRPDADVA,9

# Biological target: AgSla1-D3
# Assay: as above
# In short: as §1
row,Binder,SPOT peptide array binding signal intensity
1,QTMRQAPKRPDADVA,14.8

# Biological target: CaAbp1-D1
# Assay: as above
# In short: as §1
row,Binder,SPOT peptide array binding signal intensity
1,QTMRQAPKRPDADVA,144

# Biological target: CaAbp1-D2
# Assay: as above
# In short: as §1
row,Binder,SPOT peptide array binding signal intensity
1,QTMRQAPKRPDADVA,292

# Biological target: CaBbc1
# Assay: as above
# In short: as §1
row,Binder,SPOT peptide array binding signal intensity
1,QTMRQAPKRPDADVA,942

# Biological target: CaBem1-D1
# Assay: as above
# In short: as §1
row,Binder,SPOT peptide array binding signal intensity
1,QTMRQAPKRPDADVA,565

# Biological target: CaBzz1-D1
# Assay: as above
# In short: as §1
row,Binder,SPOT peptide array binding signal intensity
1,QTMRQAPKRPDADVA,458

# Biological target: CaBzz1-D2
# Assay: as above
# In short: as §1
row,Binder,SPOT peptide array binding signal intensity
1,QTMRQAPKRPDADVA,286

# Biological target: CaCyk3
# Assay: as above
# In short: as §1
row,Binder,SPOT peptide array binding signal intensity
1,QTMRQAPKRPDADVA,35

# Biological target: CaFus1
# Assay: as above
# In short: as §1
row,Binder,SPOT peptide array binding signal intensity
1,QTMRQAPKRPDADVA,1110

# Biological target: CaHof1
# Assay: as above
# In short: as §1
row,Binder,SPOT peptide array binding signal intensity
1,QTMRQAPKRPDADVA,1

# Biological target: CaHse1
# Assay: as above
# In short: as §1
row,Binder,SPOT peptide array binding signal intensity
1,QTMRQAPKRPDADVA,146

# Biological target: CaLsb1
# Assay: as above
# In short: as §1
row,Binder,SPOT peptide array binding signal intensity
1,QTMRQAPKRPDADVA,18.2

# Biological target: CaLsb4
# Assay: as above
# In short: as §1
row,Binder,SPOT peptide array binding signal intensity
1,QTMRQAPKRPDADVA,910

# Biological target: CaMyo5
# Assay: as above
# In short: as §1
row,Binder,SPOT peptide array binding signal intensity
1,QTMRQAPKRPDADVA,56.2

# Biological target: CaNbp2
# Assay: as above
# In short: as §1
row,Binder,SPOT peptide array binding signal intensity
1,QTMRQAPKRPDADVA,1450

# Biological target: CaRvs167
# Assay: as above
# In short: as §1
row,Binder,SPOT peptide array binding signal intensity
1,QTMRQAPKRPDADVA,163

# Biological target: CaRvs167-3
# Assay: as above
# In short: as §1
row,Binder,SPOT peptide array binding signal intensity
1,QTMRQAPKRPDADVA,0.75

# Biological target: CaSho1
# Assay: as above
# In short: as §1
row,Binder,SPOT peptide array binding signal intensity
1,QTMRQAPKRPDADVA,1860

# Biological target: CaSla1-D1-D2
# Assay: as above
# In short: as §1
row,Binder,SPOT peptide array binding signal intensity
1,QTMRQAPKRPDADVA,553

# Biological target: CaSla1-D3
# Assay: as above
# In short: as §1
row,Binder,SPOT peptide array binding signal intensity
1,QTMRQAPKRPDADVA,650

# Biological target: ScAbp1
# Assay: as above
# In short: as §1
row,Binder,SPOT peptide array binding signal intensity
1,QTMRQAPKRPDADVA,7

# Biological target: ScBbc1
# Assay: as above
# In short: as §1
row,Binder,SPOT peptide array binding signal intensity
1,QTMRQAPKRPDADVA,68.5

# Biological target: ScBem1-D1
# Assay: as above
# In short: as §1
row,Binder,SPOT peptide array binding signal intensity
1,QTMRQAPKRPDADVA,1

# Biological target: ScBzz1-D1
# Assay: as above
# In short: as §1
row,Binder,SPOT peptide array binding signal intensity
1,QTMRQAPKRPDADVA,6

# Biological target: ScBzz1-D2
# Assay: as above
# In short: as §1
row,Binder,SPOT peptide array binding signal intensity
1,QTMRQAPKRPDADVA,27

# Biological target: ScCyk3
# Assay: as above
# In short: as §1
row,Binder,SPOT peptide array binding signal intensity
1,QTMRQAPKRPDADVA,4

# Biological target: ScFus1
# Assay: as above
# In short: as §1
row,Binder,SPOT peptide array binding signal intensity
1,QTMRQAPKRPDADVA,1110

# Biological target: ScHof1
# Assay: as above
# In short: as §1
row,Binder,SPOT peptide array binding signal intensity
1,QTMRQAPKRPDADVA,0.5

# Biological target: ScHse1
# Assay: as above
# In short: as §1
row,Binder,SPOT peptide array binding signal intensity
1,QTMRQAPKRPDADVA,84.5

# Biological target: ScLsb1
# Assay: as above
# In short: as §1
row,Binder,SPOT peptide array binding signal intensity
1,QTMRQAPKRPDADVA,78

# Biological target: ScLsb2
# Assay: as above
# In short: as §1
row,Binder,SPOT peptide array binding signal intensity
1,QTMRQAPKRPDADVA,29.5

# Biological target: ScLsb3
# Assay: as above
# In short: as §1
row,Binder,SPOT peptide array binding signal intensity
1,QTMRQAPKRPDADVA,961

# Biological target: ScLsb4
# Assay: as above
# In short: as §1
row,Binder,SPOT peptide array binding signal intensity
1,QTMRQAPKRPDADVA,524

# Biological target: ScMyo3
# Assay: as above
# In short: as §1
row,Binder,SPOT peptide array binding signal intensity
1,QTMRQAPKRPDADVA,227

# Biological target: ScMyo5
# Assay: as above
# In short: as §1
row,Binder,SPOT peptide array binding signal intensity
1,QTMRQAPKRPDADVA,47.5

# Biological target: ScNbp2
# Assay: as above
# In short: as §1
row,Binder,SPOT peptide array binding signal intensity
1,QTMRQAPKRPDADVA,3190

# Biological target: ScPex13
# Assay: as above
# In short: as §1
row,Binder,SPOT peptide array binding signal intensity
1,QTMRQAPKRPDADVA,766

# Biological target: ScRvs167
# Assay: as above
# In short: as §1
row,Binder,SPOT peptide array binding signal intensity
1,QTMRQAPKRPDADVA,136

# Biological target: ScSho1
# Assay: as above
# In short: as §1
row,Binder,SPOT peptide array binding signal intensity
1,QTMRQAPKRPDADVA,930

# Biological target: ScSla1-D1-D2
# Assay: as above
# In short: as §1
row,Binder,SPOT peptide array binding signal intensity
1,QTMRQAPKRPDADVA,690

# Biological target: ScSla1-D3
# Assay: as above
# In short: as §1
row,Binder,SPOT peptide array binding signal intensity
1,QTMRQAPKRPDADVA,700

# Biological target: SpAbp1-D1
# Assay: as above
# In short: as §1
row,Binder,SPOT peptide array binding signal intensity
1,QTMRQAPKRPDADVA,66

# Biological target: SpBbc1
# Assay: as above
# In short: as §1
row,Binder,SPOT peptide array binding signal intensity
1,QTMRQAPKRPDADVA,42.5

# Biological target: SpBzz1-D1
# Assay: as above
# In short: as §1
row,Binder,SPOT peptide array binding signal intensity
1,QTMRQAPKRPDADVA,188

# Biological target: SpBzz1-D2
# Assay: as above
# In short: as §1
row,Binder,SPOT peptide array binding signal intensity
1,QTMRQAPKRPDADVA,512

# Biological target: SpCyk3
# Assay: as above
# In short: as §1
row,Binder,SPOT peptide array binding signal intensity
1,QTMRQAPKRPDADVA,3

# Biological target: SpHof1
# Assay: as above
# In short: as §1
row,Binder,SPOT peptide array binding signal intensity
1,QTMRQAPKRPDADVA,51.5

# Biological target: SpHof1-2
# Assay: as above
# In short: as §1
row,Binder,SPOT peptide array binding signal intensity
1,QTMRQAPKRPDADVA,27.5

# Biological target: SpHof1-3
# Assay: as above
# In short: as §1
row,Binder,SPOT peptide array binding signal intensity
1,QTMRQAPKRPDADVA,32.8

# Biological target: SpHse1
# Assay: as above
# In short: as §1
row,Binder,SPOT peptide array binding signal intensity
1,QTMRQAPKRPDADVA,240

# Biological target: SpLsb1
# Assay: as above
# In short: as §1
row,Binder,SPOT peptide array binding signal intensity
1,QTMRQAPKRPDADVA,34

# Biological target: SpLsb4
# Assay: as above
# In short: as §1
row,Binder,SPOT peptide array binding signal intensity
1,QTMRQAPKRPDADVA,990

# Biological target: SpMyo1
# Assay: as above
# In short: as §1
row,Binder,SPOT peptide array binding signal intensity
1,QTMRQAPKRPDADVA,229

# Biological target: SpNbp2
# Assay: as above
# In short: as §1
row,Binder,SPOT peptide array binding signal intensity
1,QTMRQAPKRPDADVA,847

# Biological target: SpPex13
# Assay: as above
# In short: as §1
row,Binder,SPOT peptide array binding signal intensity
1,QTMRQAPKRPDADVA,35

# Biological target: SpRvs167
# Assay: as above
# In short: as §1
row,Binder,SPOT peptide array binding signal intensity
1,QTMRQAPKRPDADVA,188

# Biological target: SpSla1-D1-D2
# Assay: as above
# In short: as §1
row,Binder,SPOT peptide array binding signal intensity
1,QTMRQAPKRPDADVA,11

# Biological target: SpSla1-D3
# Assay: as above
# In short: as §1
row,Binder,SPOT peptide array binding signal intensity
1,QTMRQAPKRPDADVA,491
